# From paper PMC7862700, “An all-to-all approach to the identification of sequence-specific readers for epigenetic DNA modifications on cytosine”
# Legend:
# Assay in all cases: DAPPL (digital affinity profiling via proximity ligation, sequencing); 10 mM Tris-HCl pH 7.5, 50 mM NaCl, 1 mM DTT, 4% glycerol, room temperature, 30 min; GST-TFs on glutathione beads, 16-mer random dsDNA library, 0.1% formaldehyde crosslink after washing; high values mean tight binding
# FLI1 = target: T1, FLI1 (Homo sapiens, UniProt Q01543 1-452); settings: protein: recombinant; tags: N-terminal GST; dsDNA, one strand shown
# T1 sequence: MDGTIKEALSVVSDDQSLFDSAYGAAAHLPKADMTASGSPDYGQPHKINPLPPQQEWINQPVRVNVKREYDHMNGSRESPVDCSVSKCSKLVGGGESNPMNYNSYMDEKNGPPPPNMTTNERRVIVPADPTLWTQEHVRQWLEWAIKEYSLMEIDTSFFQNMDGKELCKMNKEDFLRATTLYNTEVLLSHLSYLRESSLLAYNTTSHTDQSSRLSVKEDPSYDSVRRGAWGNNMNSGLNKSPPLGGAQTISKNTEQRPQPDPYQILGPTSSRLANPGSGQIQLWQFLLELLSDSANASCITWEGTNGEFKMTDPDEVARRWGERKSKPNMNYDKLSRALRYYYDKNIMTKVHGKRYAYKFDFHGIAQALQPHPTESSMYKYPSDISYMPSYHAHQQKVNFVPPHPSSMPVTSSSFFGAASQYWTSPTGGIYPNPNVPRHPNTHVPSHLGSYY
# Summary of the method: (§1)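 Binding signal is given per hexamer as its read frequency for a factor divided by its frequency in the tag-only sample. GST-fused human transcription factors were expressed in yeast, captured on glutathione beads, barcoded with DNA and pooled with that sample, then incubated with 200 nmole of a 16-mer random double-stranded DNA library in Tris/NaCl/DTT/glycerol buffer for 30 min at room temperature. The pools were then washed, crosslinked, proximity-ligated, amplified by PCR and sequenced on an Illumina NextSeq500.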
# ELK1 = target: T2, ELK1 (Homo sapiens, UniProt P19419 1-428); settings: protein: recombinant; tags: N-terminal GST; dsDNA, one strand shown
# T2 sequence: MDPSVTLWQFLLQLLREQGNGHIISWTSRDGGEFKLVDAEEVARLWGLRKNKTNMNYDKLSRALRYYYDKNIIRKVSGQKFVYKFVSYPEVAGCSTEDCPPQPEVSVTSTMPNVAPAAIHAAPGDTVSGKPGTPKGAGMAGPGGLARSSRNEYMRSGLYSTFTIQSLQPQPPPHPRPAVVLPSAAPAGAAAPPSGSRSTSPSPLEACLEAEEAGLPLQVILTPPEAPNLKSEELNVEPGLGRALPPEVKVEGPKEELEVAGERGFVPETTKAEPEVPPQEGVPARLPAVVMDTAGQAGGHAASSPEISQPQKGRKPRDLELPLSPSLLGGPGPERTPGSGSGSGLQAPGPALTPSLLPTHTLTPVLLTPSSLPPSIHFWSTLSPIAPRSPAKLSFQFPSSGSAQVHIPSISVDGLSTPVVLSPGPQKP
# Summary of the method: as §1
# GABPA = target: T3, GABPA (Homo sapiens, UniProt Q06546 1-454); settings: protein: recombinant; tags: N-terminal GST; dsDNA, one strand shown
# T3 sequence: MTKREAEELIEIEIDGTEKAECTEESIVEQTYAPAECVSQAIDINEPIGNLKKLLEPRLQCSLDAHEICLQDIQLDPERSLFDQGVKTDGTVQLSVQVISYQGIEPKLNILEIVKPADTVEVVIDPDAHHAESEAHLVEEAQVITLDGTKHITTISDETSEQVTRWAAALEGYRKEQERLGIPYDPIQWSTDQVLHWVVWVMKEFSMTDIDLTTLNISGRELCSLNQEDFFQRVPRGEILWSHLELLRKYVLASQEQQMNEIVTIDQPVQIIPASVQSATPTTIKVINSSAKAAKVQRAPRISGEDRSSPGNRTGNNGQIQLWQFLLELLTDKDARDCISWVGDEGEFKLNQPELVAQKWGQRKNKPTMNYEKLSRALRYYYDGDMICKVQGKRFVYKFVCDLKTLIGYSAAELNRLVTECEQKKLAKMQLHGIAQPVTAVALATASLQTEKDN
# Summary of the method: as §1
# ERG = target: T4, ERG (Homo sapiens, UniProt P11308 1-479); settings: protein: recombinant; tags: N-terminal GST; dsDNA, one strand shown
# T4 sequence: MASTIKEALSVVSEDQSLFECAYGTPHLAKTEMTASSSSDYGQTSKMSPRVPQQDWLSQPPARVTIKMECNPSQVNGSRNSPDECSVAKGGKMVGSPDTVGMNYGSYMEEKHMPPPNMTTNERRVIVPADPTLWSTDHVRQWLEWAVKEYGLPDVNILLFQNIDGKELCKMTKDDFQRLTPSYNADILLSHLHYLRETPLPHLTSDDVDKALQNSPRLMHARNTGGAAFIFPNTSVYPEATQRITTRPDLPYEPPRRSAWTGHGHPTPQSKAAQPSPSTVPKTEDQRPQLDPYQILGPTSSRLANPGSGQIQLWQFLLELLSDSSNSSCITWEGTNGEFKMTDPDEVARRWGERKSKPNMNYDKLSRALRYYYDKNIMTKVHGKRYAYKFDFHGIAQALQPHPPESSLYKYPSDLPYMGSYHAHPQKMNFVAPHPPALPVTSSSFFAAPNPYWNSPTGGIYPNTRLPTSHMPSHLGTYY
# Summary of the method: as §1
# ELF1 = ELF1 (Homo sapiens, UniProt P32519 1-619); settings: protein: recombinant; tags: N-terminal GST; dsDNA, one strand shown
# Summary of the method: as §1
# EHF = target: T5, EHF (Homo sapiens, UniProt Q9NZC4 1-300); settings: protein: recombinant; tags: N-terminal GST; dsDNA, one strand shown
# T5 sequence: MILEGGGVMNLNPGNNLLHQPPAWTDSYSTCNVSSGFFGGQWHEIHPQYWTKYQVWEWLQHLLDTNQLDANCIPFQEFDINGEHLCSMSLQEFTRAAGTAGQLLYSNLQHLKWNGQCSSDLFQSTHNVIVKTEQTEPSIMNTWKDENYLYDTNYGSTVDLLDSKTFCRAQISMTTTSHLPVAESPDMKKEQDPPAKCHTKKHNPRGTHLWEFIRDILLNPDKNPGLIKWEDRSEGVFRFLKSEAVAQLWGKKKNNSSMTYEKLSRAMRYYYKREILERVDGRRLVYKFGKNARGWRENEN
# Summary of the method: as §1
# SPI1 = SPI1 (Homo sapiens, UniProt P17947 1-270); settings: protein: recombinant; tags: N-terminal GST; dsDNA, one strand shown
# Summary of the method: as §1
# SPIB = SPIB (Homo sapiens, UniProt Q01892 1-262); settings: protein: recombinant; tags: N-terminal GST; dsDNA, one strand shown
# Summary of the method: as §1
# ELK3 = target: T6, ELK3 (Homo sapiens, UniProt P41970 1-407); settings: protein: recombinant; tags: N-terminal GST; dsDNA, one strand shown
# T6 sequence: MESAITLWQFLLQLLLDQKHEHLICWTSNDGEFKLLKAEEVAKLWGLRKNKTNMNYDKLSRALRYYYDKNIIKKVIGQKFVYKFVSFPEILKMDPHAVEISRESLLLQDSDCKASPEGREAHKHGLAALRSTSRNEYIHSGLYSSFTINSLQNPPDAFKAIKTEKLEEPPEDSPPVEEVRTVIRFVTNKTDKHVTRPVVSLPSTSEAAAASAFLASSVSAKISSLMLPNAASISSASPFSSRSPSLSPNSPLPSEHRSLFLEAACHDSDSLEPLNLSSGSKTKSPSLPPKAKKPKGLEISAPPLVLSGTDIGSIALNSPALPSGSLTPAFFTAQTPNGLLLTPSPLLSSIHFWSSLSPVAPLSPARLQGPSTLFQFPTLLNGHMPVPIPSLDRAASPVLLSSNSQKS
# Summary of the method: as §1
# FEV = target: T7, FEV (Homo sapiens, UniProt Q99581 1-238); settings: protein: recombinant; tags: N-terminal GST; dsDNA, one strand shown
# T7 sequence: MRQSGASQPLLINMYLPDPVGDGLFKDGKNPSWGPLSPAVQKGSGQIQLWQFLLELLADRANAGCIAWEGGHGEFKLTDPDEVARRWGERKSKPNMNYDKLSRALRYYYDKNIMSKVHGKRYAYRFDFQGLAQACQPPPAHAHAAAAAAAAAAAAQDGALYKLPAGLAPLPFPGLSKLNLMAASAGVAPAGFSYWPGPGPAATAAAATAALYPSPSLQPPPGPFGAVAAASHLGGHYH
# Summary of the method: as §1
# ETV5 = ETV5 (Homo sapiens, UniProt P41161 1-510); settings: protein: recombinant; tags: N-terminal GST; dsDNA, one strand shown
# Summary of the method: as §1
# HSF1 = HSF1 (Homo sapiens, UniProt Q00613 1-529); settings: protein: recombinant; tags: N-terminal GST; chain copies: 3; dsDNA, one strand shown
# Summary of the method: as §1
# SPIC = target: T8, SPIC (Homo sapiens, UniProt Q8N5J4 1-248); settings: protein: recombinant; tags: N-terminal GST; dsDNA, one strand shown
# T8 sequence: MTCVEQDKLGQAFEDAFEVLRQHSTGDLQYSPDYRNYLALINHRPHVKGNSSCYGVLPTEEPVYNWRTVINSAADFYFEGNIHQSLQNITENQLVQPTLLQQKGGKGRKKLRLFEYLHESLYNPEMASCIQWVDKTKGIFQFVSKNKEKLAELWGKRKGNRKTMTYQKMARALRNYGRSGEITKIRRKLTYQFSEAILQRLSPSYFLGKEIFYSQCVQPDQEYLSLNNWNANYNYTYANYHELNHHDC
# Summary of the method: as §1
# ELF4 = ELF4 (Homo sapiens, UniProt Q99607 1-663); settings: protein: recombinant; tags: N-terminal GST; dsDNA, one strand shown
# Summary of the method: as §1
# ELK4 = target: T9, ELK4 (Homo sapiens, UniProt P28324-2 1-405); settings: protein: recombinant; tags: N-terminal GST; dsDNA, one strand shown
# T9 sequence: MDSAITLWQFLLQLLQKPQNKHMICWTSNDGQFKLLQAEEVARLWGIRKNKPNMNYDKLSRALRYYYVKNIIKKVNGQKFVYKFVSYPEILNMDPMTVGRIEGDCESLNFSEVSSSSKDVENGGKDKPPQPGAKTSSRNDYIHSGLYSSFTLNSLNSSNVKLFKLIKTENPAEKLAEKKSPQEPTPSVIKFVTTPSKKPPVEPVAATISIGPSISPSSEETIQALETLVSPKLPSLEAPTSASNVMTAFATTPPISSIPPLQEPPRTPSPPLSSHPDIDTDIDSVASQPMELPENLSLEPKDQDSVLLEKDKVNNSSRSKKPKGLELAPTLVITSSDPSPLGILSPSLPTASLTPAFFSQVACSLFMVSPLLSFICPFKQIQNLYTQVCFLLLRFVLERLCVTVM
# Summary of the method: as §1
# ETV2 = target: T10, ETV2 (Homo sapiens, UniProt O00321 1-342); settings: protein: recombinant; tags: N-terminal GST; dsDNA, one strand shown
# T10 sequence: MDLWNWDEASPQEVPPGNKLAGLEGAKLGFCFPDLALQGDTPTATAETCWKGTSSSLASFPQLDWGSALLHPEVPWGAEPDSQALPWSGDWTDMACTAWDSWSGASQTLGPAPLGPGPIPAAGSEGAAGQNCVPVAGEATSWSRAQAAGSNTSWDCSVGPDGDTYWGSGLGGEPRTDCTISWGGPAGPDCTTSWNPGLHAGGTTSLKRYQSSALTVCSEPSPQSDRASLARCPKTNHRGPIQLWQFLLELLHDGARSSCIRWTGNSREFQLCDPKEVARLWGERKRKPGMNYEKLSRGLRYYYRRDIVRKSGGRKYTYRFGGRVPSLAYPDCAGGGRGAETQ
# Summary of the method: as §1
# ELF3 = target: T11, ELF3 (Homo sapiens, UniProt P78545 1-371); settings: protein: recombinant; tags: N-terminal GST; dsDNA, one strand shown
# T11 sequence: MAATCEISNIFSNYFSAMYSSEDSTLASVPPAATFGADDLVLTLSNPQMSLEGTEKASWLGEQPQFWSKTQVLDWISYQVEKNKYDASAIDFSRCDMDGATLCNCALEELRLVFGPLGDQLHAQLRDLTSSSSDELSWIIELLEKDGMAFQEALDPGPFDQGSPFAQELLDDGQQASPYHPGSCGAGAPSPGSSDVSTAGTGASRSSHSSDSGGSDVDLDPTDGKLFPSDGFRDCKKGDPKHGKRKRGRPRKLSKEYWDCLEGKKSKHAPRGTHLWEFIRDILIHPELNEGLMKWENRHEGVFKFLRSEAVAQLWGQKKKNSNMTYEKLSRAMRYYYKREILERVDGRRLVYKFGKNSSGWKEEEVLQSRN
# Summary of the method: as §1
# CRX = CRX (Homo sapiens, UniProt O43186 1-299); settings: protein: recombinant; tags: N-terminal GST; dsDNA, one strand shown
# Summary of the method: as §1
# ETV1 = ETV1 (Homo sapiens, UniProt P50549 1-477); settings: protein: recombinant; tags: N-terminal GST; dsDNA, one strand shown
# Summary of the method: as §1
# ETV5, sequence (P41161 whole entry): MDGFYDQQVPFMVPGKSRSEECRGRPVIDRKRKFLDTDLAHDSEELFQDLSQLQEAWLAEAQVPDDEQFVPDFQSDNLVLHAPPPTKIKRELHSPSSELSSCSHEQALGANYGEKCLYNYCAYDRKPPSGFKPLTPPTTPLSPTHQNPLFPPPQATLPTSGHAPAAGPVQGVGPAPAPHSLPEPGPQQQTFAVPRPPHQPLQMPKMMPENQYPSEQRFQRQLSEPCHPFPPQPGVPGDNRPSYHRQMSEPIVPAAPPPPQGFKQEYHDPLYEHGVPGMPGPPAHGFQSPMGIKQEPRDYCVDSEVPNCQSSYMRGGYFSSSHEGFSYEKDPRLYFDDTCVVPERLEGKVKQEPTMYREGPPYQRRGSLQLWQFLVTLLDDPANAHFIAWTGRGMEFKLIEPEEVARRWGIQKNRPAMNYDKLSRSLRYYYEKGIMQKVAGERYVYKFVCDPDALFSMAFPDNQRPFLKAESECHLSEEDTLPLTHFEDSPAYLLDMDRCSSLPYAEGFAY
# ELF1, sequence (P32519 whole entry): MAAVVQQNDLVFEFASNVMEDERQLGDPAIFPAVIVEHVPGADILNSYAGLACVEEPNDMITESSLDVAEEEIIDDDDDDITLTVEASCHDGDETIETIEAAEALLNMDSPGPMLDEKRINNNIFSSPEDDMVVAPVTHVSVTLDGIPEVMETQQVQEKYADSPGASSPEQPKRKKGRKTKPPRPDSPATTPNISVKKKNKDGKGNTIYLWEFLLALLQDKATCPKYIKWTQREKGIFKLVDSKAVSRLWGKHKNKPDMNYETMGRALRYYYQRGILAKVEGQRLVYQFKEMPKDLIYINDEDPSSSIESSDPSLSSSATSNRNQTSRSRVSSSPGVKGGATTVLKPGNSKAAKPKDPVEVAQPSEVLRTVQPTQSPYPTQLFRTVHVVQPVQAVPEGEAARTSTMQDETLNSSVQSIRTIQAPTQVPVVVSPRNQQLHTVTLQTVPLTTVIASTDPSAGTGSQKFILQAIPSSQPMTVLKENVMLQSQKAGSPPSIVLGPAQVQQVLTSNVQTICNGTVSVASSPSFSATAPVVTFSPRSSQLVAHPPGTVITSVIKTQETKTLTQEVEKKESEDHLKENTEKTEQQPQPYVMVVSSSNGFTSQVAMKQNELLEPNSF
# SPIB, sequence (Q01892 whole entry): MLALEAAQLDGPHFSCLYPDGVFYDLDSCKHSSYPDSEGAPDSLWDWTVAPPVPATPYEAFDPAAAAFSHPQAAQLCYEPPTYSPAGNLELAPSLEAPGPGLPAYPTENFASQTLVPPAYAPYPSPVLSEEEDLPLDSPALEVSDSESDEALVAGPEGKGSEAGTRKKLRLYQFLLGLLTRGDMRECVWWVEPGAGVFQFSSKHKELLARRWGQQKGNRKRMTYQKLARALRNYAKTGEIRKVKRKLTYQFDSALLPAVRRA
# CRX, sequence (O43186 whole entry): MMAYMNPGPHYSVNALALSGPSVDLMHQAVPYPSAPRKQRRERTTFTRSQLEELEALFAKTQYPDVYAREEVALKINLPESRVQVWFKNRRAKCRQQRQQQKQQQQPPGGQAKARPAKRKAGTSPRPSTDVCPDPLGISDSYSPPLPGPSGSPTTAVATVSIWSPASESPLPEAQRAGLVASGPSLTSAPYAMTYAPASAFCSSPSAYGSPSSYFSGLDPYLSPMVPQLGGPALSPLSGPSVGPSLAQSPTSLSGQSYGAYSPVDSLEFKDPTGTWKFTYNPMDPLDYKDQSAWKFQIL
# HSF1, sequence (Q00613 whole entry): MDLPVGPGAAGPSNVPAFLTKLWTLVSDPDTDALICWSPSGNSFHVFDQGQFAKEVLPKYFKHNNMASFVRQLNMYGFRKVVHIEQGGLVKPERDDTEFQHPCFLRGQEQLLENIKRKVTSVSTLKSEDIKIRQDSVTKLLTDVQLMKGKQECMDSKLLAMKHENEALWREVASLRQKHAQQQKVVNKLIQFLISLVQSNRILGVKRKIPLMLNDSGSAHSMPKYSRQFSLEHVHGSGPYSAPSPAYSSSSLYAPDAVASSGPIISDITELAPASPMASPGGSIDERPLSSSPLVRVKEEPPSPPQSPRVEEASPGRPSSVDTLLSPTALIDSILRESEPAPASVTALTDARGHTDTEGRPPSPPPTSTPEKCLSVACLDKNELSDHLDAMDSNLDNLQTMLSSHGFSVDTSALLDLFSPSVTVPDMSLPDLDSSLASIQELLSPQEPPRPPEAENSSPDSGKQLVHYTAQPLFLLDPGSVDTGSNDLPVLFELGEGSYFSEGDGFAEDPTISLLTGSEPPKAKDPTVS
# ELF4, sequence (Q99607 whole entry): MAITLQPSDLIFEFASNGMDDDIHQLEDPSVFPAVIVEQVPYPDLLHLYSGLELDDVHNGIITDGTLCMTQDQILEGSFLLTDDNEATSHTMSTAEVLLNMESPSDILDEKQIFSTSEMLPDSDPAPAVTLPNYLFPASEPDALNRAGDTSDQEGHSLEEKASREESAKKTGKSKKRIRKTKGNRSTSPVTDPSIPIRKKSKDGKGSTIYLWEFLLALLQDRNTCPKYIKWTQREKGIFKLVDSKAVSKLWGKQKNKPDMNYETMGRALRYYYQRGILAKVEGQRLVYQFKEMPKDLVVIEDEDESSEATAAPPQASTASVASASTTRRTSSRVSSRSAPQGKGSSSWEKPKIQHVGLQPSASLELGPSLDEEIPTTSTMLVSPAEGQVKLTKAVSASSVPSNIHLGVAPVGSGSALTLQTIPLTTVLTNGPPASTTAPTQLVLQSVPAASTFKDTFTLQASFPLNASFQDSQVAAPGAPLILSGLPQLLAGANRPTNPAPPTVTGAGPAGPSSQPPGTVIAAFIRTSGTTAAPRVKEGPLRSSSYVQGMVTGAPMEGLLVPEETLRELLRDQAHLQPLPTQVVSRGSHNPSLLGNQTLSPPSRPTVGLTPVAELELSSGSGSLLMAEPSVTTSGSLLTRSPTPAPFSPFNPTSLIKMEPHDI
# ETV1, sequence (P50549 whole entry): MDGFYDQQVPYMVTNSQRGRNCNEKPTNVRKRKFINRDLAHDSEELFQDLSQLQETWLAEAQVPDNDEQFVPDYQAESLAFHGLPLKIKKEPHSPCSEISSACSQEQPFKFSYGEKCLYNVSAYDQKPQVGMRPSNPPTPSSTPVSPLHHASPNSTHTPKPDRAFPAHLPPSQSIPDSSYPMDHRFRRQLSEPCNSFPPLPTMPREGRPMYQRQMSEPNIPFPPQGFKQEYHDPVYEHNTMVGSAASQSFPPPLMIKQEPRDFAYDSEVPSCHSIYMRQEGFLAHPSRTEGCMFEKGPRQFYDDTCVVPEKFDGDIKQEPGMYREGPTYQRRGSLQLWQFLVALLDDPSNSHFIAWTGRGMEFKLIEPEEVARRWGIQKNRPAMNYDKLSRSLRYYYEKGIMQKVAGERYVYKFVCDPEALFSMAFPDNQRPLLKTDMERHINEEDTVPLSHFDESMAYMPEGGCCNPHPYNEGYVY
sequence,measurement,setting,value
TCCAAC,binding signal,FLI1,"1.22 fold enrichment (6-mer frequency, TF over GST control)"
same,binding signal,ELK1,"1.24 fold enrichment (6-mer frequency, TF over GST control)"
same,binding signal,GABPA,"1.22 fold enrichment (6-mer frequency, TF over GST control)"
same,binding signal,ERG,"1.16 fold enrichment (6-mer frequency, TF over GST control)"
same,binding signal,ELF1,"1.25 fold enrichment (6-mer frequency, TF over GST control)"
same,binding signal,EHF,"1.23 fold enrichment (6-mer frequency, TF over GST control)"
same,binding signal,SPI1,"1.18 fold enrichment (6-mer frequency, TF over GST control)"
same,binding signal,SPIB,"1.16 fold enrichment (6-mer frequency, TF over GST control)"
same,binding signal,ELK3,"1.21 fold enrichment (6-mer frequency, TF over GST control)"
same,binding signal,FEV,"1.21 fold enrichment (6-mer frequency, TF over GST control)"
same,binding signal,ETV5,"1.14 fold enrichment (6-mer frequency, TF over GST control)"
same,binding signal,HSF1,"1.11 fold enrichment (6-mer frequency, TF over GST control)"
same,binding signal,SPIC,"1.26 fold enrichment (6-mer frequency, TF over GST control)"
same,binding signal,ELF4,"1.24 fold enrichment (6-mer frequency, TF over GST control)"
same,binding signal,ELK4,"1.21 fold enrichment (6-mer frequency, TF over GST control)"
same,binding signal,ETV2,"1.22 fold enrichment (6-mer frequency, TF over GST control)"
same,binding signal,ELF3,"1.23 fold enrichment (6-mer frequency, TF over GST control)"
same,binding signal,CRX,"1.05 fold enrichment (6-mer frequency, TF over GST control)"
same,binding signal,ETV1,"1.2 fold enrichment (6-mer frequency, TF over GST control)"
